Source: publication PMC7862700, “An all-to-all approach to the identification of sequence-specific readers for epigenetic DNA modifications on cytosine”

Key:
Test in all cases: DAPPL (digital affinity profiling via proximity ligation, sequencing); 10 mM Tris-HCl pH 7.5, 50 mM NaCl, 1 mM DTT, 4% glycerol, room temperature, 30 min; GST-TFs on glutathione beads, 16-mer random dsDNA library, 0.1% formaldehyde crosslink after washing; high values mean tight binding
Settings in all cases: protein: recombinant; tags: N-terminal GST; dsDNA, one strand shown
[1] = molecular target: T1, GABPA (Homo sapiens, UniProt Q06546 1-454)
T1 sequence: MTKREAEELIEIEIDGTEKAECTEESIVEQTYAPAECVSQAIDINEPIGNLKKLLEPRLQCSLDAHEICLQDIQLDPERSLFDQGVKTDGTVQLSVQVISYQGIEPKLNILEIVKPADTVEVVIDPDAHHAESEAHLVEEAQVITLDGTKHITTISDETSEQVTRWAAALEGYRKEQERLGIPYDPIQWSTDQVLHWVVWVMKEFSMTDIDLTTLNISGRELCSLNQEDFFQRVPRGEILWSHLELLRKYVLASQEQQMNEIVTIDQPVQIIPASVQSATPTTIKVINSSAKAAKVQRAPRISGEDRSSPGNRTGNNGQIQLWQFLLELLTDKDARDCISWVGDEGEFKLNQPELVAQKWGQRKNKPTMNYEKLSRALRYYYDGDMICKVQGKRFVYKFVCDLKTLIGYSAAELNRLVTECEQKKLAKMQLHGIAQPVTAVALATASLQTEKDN
Procedure, shortened: (§1)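 Binding signal is each hexamer's read frequency for a factor divided by its frequency in the tag-only sample. The factors were GST-fused human transcription factors from yeast, captured on glutathione beads, DNA-barcoded and pooled with that sample. Pools were incubated with 200 nmole of a random double-stranded 16-mer DNA library in Tris/NaCl/DTT/glycerol buffer at room temperature for 30 min, then washed, crosslinked with 0.1% formaldehyde, proximity-ligated with BsaI/T4 ligase (1 h, 37 °C), PCR-amplified and sequenced on an Illumina NextSeq500.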

[2] = molecular target: ELF1 (Homo sapiens, UniProt P32519 1-619)
Chain of ELF1 (P32519 whole entry): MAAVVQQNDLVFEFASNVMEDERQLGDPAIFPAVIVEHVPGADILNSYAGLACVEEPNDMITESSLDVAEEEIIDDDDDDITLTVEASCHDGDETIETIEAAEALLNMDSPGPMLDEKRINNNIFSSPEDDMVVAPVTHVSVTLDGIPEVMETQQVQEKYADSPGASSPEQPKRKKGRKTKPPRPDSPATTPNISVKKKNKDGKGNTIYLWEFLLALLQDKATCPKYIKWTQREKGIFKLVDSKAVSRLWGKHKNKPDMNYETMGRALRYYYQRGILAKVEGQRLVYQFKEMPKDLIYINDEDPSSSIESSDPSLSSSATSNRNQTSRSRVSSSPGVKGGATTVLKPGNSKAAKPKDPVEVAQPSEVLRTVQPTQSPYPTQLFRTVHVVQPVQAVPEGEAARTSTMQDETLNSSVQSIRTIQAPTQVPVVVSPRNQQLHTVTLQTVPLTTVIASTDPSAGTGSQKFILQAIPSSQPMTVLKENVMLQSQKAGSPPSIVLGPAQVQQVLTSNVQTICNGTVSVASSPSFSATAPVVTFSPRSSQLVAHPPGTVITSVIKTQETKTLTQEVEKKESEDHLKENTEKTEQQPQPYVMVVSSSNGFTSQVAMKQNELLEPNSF
Procedure, shortened: as §1

[3] = molecular target: SPI1 (Homo sapiens, UniProt P17947 1-270)
Procedure, shortened: as §1

[4] = molecular target: T2, SPIC (Homo sapiens, UniProt Q8N5J4 1-248)
T2 sequence: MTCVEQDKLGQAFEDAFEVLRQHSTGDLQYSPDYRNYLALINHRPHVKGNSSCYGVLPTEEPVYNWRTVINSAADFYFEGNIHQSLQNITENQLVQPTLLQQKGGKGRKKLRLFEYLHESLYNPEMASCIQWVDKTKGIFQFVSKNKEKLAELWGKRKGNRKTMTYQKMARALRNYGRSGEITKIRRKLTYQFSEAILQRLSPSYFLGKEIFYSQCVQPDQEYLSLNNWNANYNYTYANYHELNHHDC
Procedure, shortened: as §1

[5] = molecular target: ELF4 (Homo sapiens, UniProt Q99607 1-663)
Chain of ELF4 (Q99607 whole entry): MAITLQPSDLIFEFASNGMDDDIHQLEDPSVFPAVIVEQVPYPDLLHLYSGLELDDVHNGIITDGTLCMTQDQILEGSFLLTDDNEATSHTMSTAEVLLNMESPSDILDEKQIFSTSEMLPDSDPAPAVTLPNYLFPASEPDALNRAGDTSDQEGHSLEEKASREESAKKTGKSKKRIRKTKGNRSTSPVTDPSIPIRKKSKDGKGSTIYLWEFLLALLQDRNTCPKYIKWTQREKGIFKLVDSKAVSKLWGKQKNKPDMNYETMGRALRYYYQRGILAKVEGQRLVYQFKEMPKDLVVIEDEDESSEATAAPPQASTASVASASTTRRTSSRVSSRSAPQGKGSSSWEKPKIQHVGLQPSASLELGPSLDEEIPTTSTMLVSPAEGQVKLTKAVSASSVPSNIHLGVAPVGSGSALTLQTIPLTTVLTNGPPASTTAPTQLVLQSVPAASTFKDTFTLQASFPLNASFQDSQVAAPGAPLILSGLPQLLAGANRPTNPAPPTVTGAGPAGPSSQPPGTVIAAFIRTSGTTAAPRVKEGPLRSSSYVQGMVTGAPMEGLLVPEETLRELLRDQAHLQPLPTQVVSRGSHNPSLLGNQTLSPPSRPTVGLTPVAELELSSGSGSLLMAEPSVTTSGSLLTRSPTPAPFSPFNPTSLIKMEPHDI
Procedure, shortened: as §1

[6] = molecular target: T3, ELF3 (Homo sapiens, UniProt P78545 1-371)
T3 sequence: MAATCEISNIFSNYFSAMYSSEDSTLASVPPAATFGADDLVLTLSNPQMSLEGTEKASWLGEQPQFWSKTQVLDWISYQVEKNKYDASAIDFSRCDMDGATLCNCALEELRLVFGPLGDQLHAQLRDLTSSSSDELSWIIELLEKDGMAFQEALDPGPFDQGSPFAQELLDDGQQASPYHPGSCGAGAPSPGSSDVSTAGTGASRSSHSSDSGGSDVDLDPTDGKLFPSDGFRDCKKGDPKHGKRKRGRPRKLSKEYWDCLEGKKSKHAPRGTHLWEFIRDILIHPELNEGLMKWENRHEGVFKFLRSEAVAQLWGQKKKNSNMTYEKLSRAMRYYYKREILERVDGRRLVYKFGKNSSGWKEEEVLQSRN
Procedure, shortened: as §1

[7] = molecular target: ETV1 (Homo sapiens, UniProt P50549 1-477)
Chain of ETV1 (P50549 whole entry): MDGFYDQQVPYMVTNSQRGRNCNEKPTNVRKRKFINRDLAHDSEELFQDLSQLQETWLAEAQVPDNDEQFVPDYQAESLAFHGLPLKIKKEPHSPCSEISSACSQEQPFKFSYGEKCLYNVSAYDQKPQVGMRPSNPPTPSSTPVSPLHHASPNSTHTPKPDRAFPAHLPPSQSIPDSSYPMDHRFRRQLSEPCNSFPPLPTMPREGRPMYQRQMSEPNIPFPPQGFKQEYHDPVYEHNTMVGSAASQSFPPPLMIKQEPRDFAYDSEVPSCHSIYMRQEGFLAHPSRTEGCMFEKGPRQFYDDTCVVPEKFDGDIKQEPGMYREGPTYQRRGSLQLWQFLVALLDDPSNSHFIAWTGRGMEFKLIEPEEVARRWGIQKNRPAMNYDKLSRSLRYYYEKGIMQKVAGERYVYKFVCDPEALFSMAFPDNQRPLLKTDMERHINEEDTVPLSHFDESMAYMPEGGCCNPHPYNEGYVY
Procedure, shortened: as §1

[8] = molecular target: T4, ETV7 (Homo sapiens, UniProt Q9Y603 1-341)
T4 sequence: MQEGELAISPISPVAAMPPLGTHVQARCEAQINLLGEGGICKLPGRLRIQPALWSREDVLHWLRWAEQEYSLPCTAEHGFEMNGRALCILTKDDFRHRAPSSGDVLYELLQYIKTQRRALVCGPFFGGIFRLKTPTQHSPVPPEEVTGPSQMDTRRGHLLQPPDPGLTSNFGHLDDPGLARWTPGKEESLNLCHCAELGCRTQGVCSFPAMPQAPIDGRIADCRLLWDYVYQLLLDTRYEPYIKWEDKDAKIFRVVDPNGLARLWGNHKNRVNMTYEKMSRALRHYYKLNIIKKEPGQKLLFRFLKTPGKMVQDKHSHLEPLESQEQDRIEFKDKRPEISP
Procedure, shortened: as §1

[9] = molecular target: T5, ELF5 (Homo sapiens, UniProt Q9UKW6-2 1-255)
T5 sequence: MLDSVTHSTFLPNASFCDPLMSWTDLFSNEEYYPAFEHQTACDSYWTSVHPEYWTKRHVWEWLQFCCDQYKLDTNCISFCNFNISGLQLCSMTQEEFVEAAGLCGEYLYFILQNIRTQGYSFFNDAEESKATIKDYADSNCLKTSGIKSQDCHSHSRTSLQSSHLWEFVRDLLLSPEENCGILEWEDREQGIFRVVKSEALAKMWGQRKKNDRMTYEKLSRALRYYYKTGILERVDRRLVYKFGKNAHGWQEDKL
Procedure, shortened: as §1

[10] = molecular target: T6, ETV3 (Homo sapiens, UniProt P41162-2 1-143)
T6 sequence: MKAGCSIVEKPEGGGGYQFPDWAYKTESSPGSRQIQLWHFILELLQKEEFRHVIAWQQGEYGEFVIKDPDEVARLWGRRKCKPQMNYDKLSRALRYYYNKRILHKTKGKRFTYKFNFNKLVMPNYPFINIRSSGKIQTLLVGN
Procedure, shortened: as §1

[11] = molecular target: ETV6 (Homo sapiens, UniProt P41212 1-452)
Chain of ETV6 (P41212 whole entry): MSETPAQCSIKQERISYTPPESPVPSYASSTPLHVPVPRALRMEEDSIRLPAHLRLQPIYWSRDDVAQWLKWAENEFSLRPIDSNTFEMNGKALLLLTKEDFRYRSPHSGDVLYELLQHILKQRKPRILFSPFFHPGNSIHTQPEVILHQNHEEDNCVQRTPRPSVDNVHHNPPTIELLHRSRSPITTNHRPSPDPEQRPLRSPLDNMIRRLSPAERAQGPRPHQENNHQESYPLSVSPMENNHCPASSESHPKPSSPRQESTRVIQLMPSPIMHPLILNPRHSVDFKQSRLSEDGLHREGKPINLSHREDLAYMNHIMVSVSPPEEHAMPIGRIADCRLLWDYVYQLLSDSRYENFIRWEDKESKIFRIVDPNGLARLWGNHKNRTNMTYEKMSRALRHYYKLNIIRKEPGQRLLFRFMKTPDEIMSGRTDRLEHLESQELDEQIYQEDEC
Procedure, shortened: as §1

[12] = molecular target: T7, ELK1 (Homo sapiens, UniProt P19419 1-428)
T7 sequence: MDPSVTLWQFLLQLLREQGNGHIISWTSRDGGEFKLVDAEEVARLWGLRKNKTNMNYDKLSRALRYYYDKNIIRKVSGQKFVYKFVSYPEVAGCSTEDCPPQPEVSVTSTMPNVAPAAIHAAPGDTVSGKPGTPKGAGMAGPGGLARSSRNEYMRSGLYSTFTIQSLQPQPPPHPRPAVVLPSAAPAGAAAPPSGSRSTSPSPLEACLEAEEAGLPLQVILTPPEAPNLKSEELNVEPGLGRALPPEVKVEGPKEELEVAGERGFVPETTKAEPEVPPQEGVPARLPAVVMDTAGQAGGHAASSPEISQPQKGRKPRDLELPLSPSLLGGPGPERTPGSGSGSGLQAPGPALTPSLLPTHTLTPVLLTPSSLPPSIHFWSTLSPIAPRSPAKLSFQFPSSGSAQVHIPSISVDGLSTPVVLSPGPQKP
Procedure, shortened: as §1

[13] = molecular target: T8, EHF (Homo sapiens, UniProt Q9NZC4 1-300)
T8 sequence: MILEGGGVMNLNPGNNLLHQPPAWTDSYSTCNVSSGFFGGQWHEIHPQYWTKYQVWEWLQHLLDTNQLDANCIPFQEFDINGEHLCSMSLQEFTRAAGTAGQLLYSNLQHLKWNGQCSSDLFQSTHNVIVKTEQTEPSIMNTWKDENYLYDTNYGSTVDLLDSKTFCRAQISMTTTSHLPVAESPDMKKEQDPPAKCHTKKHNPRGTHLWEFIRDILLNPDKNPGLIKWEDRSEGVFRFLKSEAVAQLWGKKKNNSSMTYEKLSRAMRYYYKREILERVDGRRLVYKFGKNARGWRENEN
Procedure, shortened: as §1

[14] = molecular target: T9, ELK3 (Homo sapiens, UniProt P41970 1-407)
T9 sequence: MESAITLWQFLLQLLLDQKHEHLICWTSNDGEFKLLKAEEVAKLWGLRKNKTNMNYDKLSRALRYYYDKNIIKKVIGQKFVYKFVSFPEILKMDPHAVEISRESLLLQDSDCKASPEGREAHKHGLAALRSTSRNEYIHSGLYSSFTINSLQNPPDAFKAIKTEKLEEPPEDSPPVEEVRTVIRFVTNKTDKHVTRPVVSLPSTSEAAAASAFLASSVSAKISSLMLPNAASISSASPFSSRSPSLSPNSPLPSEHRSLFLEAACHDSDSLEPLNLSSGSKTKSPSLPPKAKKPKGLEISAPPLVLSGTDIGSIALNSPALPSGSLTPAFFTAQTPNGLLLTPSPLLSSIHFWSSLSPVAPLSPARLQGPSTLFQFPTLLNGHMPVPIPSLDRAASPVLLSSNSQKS
Procedure, shortened: as §1

[15] = molecular target: T10, FEV (Homo sapiens, UniProt Q99581 1-238)
T10 sequence: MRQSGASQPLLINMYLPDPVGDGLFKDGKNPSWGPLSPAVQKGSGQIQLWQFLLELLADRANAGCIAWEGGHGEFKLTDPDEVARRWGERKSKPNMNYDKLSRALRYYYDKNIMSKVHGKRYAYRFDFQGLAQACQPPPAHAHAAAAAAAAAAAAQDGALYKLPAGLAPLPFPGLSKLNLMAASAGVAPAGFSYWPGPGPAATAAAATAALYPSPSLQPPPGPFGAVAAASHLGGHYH
Procedure, shortened: as §1

[16] = molecular target: T11, ELK4 (Homo sapiens, UniProt P28324-2 1-405)
T11 sequence: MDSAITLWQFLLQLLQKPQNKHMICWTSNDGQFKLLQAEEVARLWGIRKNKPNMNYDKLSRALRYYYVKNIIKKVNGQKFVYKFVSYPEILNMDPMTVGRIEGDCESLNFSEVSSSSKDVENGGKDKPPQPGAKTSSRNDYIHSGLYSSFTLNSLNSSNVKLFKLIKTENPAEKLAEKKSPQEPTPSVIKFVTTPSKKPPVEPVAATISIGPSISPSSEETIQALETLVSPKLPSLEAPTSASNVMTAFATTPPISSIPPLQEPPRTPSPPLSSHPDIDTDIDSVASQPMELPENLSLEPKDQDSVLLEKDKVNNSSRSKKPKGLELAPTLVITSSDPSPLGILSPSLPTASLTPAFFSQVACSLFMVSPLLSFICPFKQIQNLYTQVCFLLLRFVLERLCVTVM
Procedure, shortened: as §1

[17] = molecular target: T12, ETV2 (Homo sapiens, UniProt O00321 1-342)
T12 sequence: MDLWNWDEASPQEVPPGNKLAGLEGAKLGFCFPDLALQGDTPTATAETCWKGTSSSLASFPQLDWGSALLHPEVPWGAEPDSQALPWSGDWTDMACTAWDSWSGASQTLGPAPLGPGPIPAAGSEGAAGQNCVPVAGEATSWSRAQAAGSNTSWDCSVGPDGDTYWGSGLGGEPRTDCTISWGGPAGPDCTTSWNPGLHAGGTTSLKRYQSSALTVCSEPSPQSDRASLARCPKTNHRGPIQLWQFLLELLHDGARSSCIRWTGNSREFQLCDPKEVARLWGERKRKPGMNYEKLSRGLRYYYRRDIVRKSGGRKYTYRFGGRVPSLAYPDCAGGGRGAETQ
Procedure, shortened: as §1

[18] = molecular target: T13, ETV3L (Homo sapiens, UniProt Q6ZN32 1-361)
T13 sequence: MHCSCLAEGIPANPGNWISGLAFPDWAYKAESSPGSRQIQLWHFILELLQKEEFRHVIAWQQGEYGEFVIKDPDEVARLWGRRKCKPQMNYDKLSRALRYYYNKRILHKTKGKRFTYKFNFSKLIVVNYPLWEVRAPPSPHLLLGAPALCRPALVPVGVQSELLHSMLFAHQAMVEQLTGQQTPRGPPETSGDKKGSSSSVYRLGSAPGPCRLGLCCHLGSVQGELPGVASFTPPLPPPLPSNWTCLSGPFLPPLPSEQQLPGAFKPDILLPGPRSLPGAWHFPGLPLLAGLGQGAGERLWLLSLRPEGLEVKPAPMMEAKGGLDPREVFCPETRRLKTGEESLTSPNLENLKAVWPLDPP
Procedure, shortened: as §1

[19] = molecular target: T14, SPDEF (Homo sapiens, UniProt O95238 1-335)
T14 sequence: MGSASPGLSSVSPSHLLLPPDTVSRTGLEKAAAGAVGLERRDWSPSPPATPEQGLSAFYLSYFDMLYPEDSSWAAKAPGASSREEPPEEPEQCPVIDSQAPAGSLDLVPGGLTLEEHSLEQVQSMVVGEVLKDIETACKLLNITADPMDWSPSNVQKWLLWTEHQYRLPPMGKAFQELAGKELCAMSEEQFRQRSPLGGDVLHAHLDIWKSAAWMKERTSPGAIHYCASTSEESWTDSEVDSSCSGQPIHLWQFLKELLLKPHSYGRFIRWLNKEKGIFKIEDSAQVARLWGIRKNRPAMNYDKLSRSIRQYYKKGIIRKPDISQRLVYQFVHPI
Procedure, shortened: as §1

Sequence	binding signal [1]	binding signal [2]	binding signal [3]	binding signal [4]	binding signal [5]	binding signal [6]	binding signal [7]	binding signal [8]	binding signal [9]	binding signal [10]	binding signal [11]	binding signal [12]	binding signal [13]	binding signal [14]	binding signal [15]	binding signal [16]	binding signal [17]	binding signal [18]	binding signal [19]
AACGCG	1.04 fold enrichment (6-mer frequency, TF over GST control)	1.05 fold enrichment (6-mer frequency, TF over GST control)	1.05 fold enrichment (6-mer frequency, TF over GST control)	1.1 fold enrichment (6-mer frequency, TF over GST control)	1.01 fold enrichment (6-mer frequency, TF over GST control)	1.02 fold enrichment (6-mer frequency, TF over GST control)	1.04 fold enrichment (6-mer frequency, TF over GST control)	1.02 fold enrichment (6-mer frequency, TF over GST control)	1.03 fold enrichment (6-mer frequency, TF over GST control)	1.1 fold enrichment (6-mer frequency, TF over GST control)	1.01 fold enrichment (6-mer frequency, TF over GST control)	–	–	–	–	–	–	–	–
ACGCGC	1.07 fold enrichment (6-mer frequency, TF over GST control)	1.05 fold enrichment (6-mer frequency, TF over GST control)	–	1.05 fold enrichment (6-mer frequency, TF over GST control)	1.06 fold enrichment (6-mer frequency, TF over GST control)	–	–	–	–	1.09 fold enrichment (6-mer frequency, TF over GST control)	–	1.12 fold enrichment (6-mer frequency, TF over GST control)	1.07 fold enrichment (6-mer frequency, TF over GST control)	1.04 fold enrichment (6-mer frequency, TF over GST control)	1.04 fold enrichment (6-mer frequency, TF over GST control)	1.02 fold enrichment (6-mer frequency, TF over GST control)	1.08 fold enrichment (6-mer frequency, TF over GST control)	1.09 fold enrichment (6-mer frequency, TF over GST control)	1.06 fold enrichment (6-mer frequency, TF over GST control)
